The results in this text go back to PubChem BioAssay (NCATS).

Several values for one entry are separate records, joined by “and”; a condition that tells them apart may be missing. Equal values may be shown once. Results filed as inconclusive are left out. Activity calls are given as the source filed them. The call rests on the fitted dose curve; in most records, active means well fitted activation curve with a large enough effect; inconclusive means small, poorly fitted or top-dose-only effect; inactive means no such curve, though single readings can be large or run the other way.
Potency means the concentration at half of the fitted maximal effect.

Sequence of Cellular tumor antigen p53 (Homo sapiens) (P04637 whole entry, looked up): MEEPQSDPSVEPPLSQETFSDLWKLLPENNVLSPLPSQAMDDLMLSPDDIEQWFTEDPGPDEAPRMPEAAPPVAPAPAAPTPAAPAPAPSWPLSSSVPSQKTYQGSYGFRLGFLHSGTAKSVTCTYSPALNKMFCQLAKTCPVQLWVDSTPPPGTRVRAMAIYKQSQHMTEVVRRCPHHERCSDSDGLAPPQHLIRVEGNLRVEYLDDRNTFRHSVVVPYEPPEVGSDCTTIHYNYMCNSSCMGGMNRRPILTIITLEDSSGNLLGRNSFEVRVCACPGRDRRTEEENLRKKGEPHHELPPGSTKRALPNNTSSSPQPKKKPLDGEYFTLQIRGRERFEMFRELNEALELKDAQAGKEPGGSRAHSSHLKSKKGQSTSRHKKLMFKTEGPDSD

The assay concerns the target Cellular tumor antigen p53 (Homo sapiens) (UniProt P04637). The assay is described as follows: Primary qHTS for small molecule compounds that upregulate eGFP-tagged delta133p53alpha (in N-terminal) cells. (AID 2060322). Further: nearly all actives have a fitted effect of over 75% in size.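 On activation: cells pre-induced with doxycycline then dosed without doxycycline; series mostly up to about 56 µM; 0% = DMSO vehicle and 100% = reference activator.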 Conditions: NCI-H358 eGFP-delta133p53alpha fluorescence, 24 h; activation: hits give high values. Summed up:
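NCI-H358 cells pre-induced 24 h with 10 ng/ml doxycycline for eGFP-delta133p53alpha, plated dox-free and exposed 24 h at 37C to titrated compounds. Fixed, Hoechst-stained; gated GFP peak intensity by laser scanning cytometry, normalized to DMSO (0%) and 57.5 uM 5-azacytidine (100%).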
On the technique in general: qHTS replaces the single test concentration by a dilution series.
Take `CCC[C@@H](NC(=O)[C@@H]1[C@H]2CCC[C@@H]2CN1C(=O)[C@@H](NC(=O)[C@@H](NC(=O)c1cnccn1)C1CCCCC1)C(C)(C)C)C(=O)C(=O)NC1CC1`: the activation was 19.1% (inactive).

In the case of `C[C@H]1O[C@H](O[C@H]2[C@H](O)[C@@H](O)[C@@H](O[C@H]3[C@H](O)[C@@H](O)C(O)O[C@H]3CO)O[C@H]2CO)[C@H](O)[C@@H](O)[C@H]1N[C@H]1C=C(CO)[C@@H](O)[C@H](O)[C@@H]1O` (stereo partly specified), the activation is 140% (inactive). On to `CN(C)CCOC(c1ccc(Cl)cc1)c1ccccn1` (stereo unspecified), for which the activation is 15.3% (inactive). As for `Cc1nc(NC(=O)N2CCC[C@@H]2C(N)=O)sc1-c1csc(C(C)(C)C)n1`, the activation was -6.14% (inactive).

With `Cc1ccc(S(=O)(=O)NC(=O)NC2CCCC2)cc1`, the activation was 23.2% (inactive).

For `CC(C)[N+]1(C)[C@@H]2CC[C@H]1CC(OC(=O)C(CO)c1ccccc1)C2` (stereo partly specified), the activation is 33.8% (inactive). Take `CCn1cc(C(=O)O)c(=O)c2cnc(N3CCCC3)nc21`: the activation was 3.95% (inactive).

In the case of `Cc1cc(O)c(C)c(C)c1O`, the activation is 17.5% (inactive). For the compound `C[C@@H]1CCN(C(=O)CC#N)C[C@H]1N(C)c1ncnc2[nH]ccc12`, the activation is -11.8% (inactive).

As to `Cc1cc(C)cc(OCC2CNC(=O)O2)c1` (stereo unspecified), the activation is -11.9% (inactive).

As for `Cc1c[nH]c(C=C2C(=O)Nc3ccccc32)c1CCC(=O)O`, the Potency was 24.3 µM (active). Consider `COc1cc(C(=O)N2CCCCCCC2)cc(OC)c1OC`, for which the activation is -6.21% (inactive). Still for that read-out and setting: as for `C[C@H](CCC(=O)O)[C@H]1CC[C@H]2[C@H]3[C@@H](CC[C@]12C)[C@@]1(C)CC[C@@H](O)C[C@H]1C[C@@H]3O`, the figure is -8.06% (inactive). Same read-out and setting: as for `COc1ccc(-c2cc(=O)c3c(O)cc(O[C@@H]4O[C@H](CO[C@@H]5O[C@@H](C)[C@H](O)[C@@H](O)[C@@H]5O)[C@@H](O)[C@H](O)[C@@H]4O)cc3o2)cc1O`, the figure is -19% (inactive); as for `O=C1NC(=O)C(=Cc2ccc(-c3ccc(F)cc3)o2)S1`, -1.63% (inactive).

On to `COc1ccc2nc(SCc3ncc(C)c(OC)c3C)[nH]c2c1`, for which the activation was 7.34% (inactive). The same measure, in the same setting: as for `CC(CC(C#N)(c1ccccc1)C(C)C)N(C)C` (stereo unspecified), the figure is -0.837% (inactive); as for `O=C(O)P(=O)(O)O`, -13% (inactive). Still for that read-out and setting: as for `C=C1C[C@H]2[C@@H]3C=C(C)C4=CC(=O)CC[C@]4(C)[C@H]3CC[C@]2(C)[C@@]1(OC(C)=O)C(C)=O`, the figure is -0.837% (inactive); as for `COC(=O)N/N=C/c1c[n+]([O-])c2ccccc2[n+]1[O-]`, -30.1% (inactive); as for `CC1CC(OC(=O)c2ccccc2O)CC(C)(C)C1` (stereo unspecified), -0.565% (inactive).

As for `C#CC(C)(CC)OC(=O)c1ccccc1C(=O)O` (stereo unspecified), the activation is -11.9% (inactive). Consider `Cn1cc(C=C2C(=O)Nc3cccnc32)c2ccccc21`, for which the Potency was 24.3 µM (active). For the compound `CC(C)(C)C(=O)OCOC(=O)C1N2C(=O)CC2S(=O)(=O)C1(C)C` (stereo unspecified), the activation is 3.95% (inactive). With `CC(C)OC(=O)OCOP(=O)(CO[C@H](C)Cn1cnc2c(N)ncnc21)OCOC(=O)OC(C)C`, the activation was -1.51% (inactive) and -14.1% (inactive). Same read-out and setting: then `COc1cc(Cl)cn2c(-c3cccc(NC4CNC4)n3)cnc12`, with -0.246% (inactive); and `CC(C)OC(=O)CCCC=CC[C@@H]1[C@H](C=C[C@@H](O)COc2cccc(C(F)(F)F)c2)[C@H](O)C[C@@H]1O`, with -7.59% (inactive). The same measure, in the same setting: as for `CC[C@]12C=CCN3CC[C@@]4(c5cc([C@@]6(C(=O)OC)C[C@H]7C[C@@H](C(C)(F)F)CN(Cc8c6[nH]c6ccccc86)C7)c(OC)cc5N(C)[C@H]4[C@@](O)(C(=O)OC)[C@H]1OC(C)=O)[C@@H]32`, the figure is -7.99% (inactive); as for `Cc1onc(-c2ccccc2)c1C(=O)Cl`, 6.21% (inactive).

As for `CN1C(C)(C)CCCC1(C)C`, the activation was 0% (inactive).

Consider `CCC(CC)[C@H](NC(C)=O)[C@@H]1[C@H](O)[C@@H](C(=O)O)C[C@@H]1N=C(N)N`, for which the activation was 7.36% (inactive).

On to `CC(C)NC[C@@H](O)COc1ccc(CC(N)=O)cc1`, for which the activation is -20.9% (inactive). On to `CC(CC1c2ccccc2CCc2ccccc21)CN(C)C` (stereo unspecified), for which the activation was -10% (inactive). Same read-out and setting: then `CN1CCC[C@@H]1CCO[C@](C)(c1ccccc1)c1ccc(Cl)cc1`, with 26.6% (inactive); and `O=Cc1ccc(O)c(O)c1O`, with -4.18% (inactive). The same measure, in the same setting: as for `Cc1onc(-c2ccccc2)c1C(=O)N[C@@H]1C(=O)N2[C@@H](C(=O)O)C(C)(C)S[C@@H]12`, the figure is -7.66% (inactive).
